Screening data as filed in PubChem BioAssay.
3T3 cytotox: Cytotoxic Profiling in NIH 3T3 Cell Line of Diverse Libraries Using Quantitative High-Throughput Screening. NIH 3T3 viability, CellTiter-Glo ATP luminescence, 48-72 h. 4.3% of 94,000 active. Potency, µM (highest dose often 96.7 µM), for inactives: at the highest dose activity change, negative = cytotoxicity, actives largely listed as inhibitors; also: nearly all actives have a fitted effect of over 55% in size
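Luminescent ATP readout (CellTiter-Glo, 10 min RT) after 48 or 72 hr compound exposure of NIH 3T3 cells seeded at 400 cells/well in 1536-well format; quantitative HTS.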
NPR1 antag: Natriuretic polypeptide receptor (hNpr1) antagonism - Primary qHTS | Atrial natriuretic peptide receptor 1 (Homo sapiens), P16066 | HEK293 hNpr1 GloSensor cGMP, ANP-stimulated luminescence | Potency, µM (highest dose often 46.3 µM), inactives show top-dose activity change, negative = inhibition, usual class: inhibitors | 1.6% of 76,000 active; calls by dose curve; also: nearly all actives have a fitted effect of over 60% in size
Target sequence (P16066 whole entry, looked up): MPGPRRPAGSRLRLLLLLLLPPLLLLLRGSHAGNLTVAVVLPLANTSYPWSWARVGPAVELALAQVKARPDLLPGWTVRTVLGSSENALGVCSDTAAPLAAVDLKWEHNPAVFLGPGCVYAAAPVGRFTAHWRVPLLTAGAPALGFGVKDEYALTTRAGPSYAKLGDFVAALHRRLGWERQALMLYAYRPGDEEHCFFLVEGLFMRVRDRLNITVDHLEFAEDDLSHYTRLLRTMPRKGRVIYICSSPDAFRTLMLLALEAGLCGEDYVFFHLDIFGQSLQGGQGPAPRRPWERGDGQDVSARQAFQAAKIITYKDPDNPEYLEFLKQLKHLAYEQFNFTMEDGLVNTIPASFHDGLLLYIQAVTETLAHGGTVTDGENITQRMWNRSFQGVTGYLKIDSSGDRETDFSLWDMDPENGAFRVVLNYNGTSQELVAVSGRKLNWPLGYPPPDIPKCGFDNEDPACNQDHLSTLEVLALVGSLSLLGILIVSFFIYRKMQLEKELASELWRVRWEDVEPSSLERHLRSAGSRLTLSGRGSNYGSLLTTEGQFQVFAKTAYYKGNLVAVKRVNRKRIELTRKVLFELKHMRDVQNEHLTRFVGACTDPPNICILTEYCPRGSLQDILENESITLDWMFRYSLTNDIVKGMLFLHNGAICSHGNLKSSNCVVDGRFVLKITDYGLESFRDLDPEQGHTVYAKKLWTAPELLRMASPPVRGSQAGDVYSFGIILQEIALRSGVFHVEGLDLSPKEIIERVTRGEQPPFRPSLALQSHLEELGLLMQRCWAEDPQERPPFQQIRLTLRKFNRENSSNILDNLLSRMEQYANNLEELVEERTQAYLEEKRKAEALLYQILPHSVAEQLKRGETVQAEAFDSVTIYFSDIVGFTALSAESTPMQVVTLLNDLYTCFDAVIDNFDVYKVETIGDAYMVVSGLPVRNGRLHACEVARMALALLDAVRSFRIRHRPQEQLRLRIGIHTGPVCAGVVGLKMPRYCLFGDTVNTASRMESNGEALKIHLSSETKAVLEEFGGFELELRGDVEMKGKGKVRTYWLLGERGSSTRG
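Compound pre-incubated 30 min at room temperature on GloSensor-loaded HEK293 cells stably carrying hNpr1 and the pGS-40F cGMP biosensor. Stimulation uses hNppA at 0.1 nM final; luminescence is taken at baseline and 20 min post-agonist.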
HEK cytotox: Cytotoxic Profiling in HEK 293 Cell Line of Diverse Libraries Using Quantitative High-Throughput Screening; HEK 293 viability, ATP luminescence (CellTiter-Glo), 48-72 h; Potency, µM (doses to about 115 µM), without a hit: at the highest dose activity change, negative = cytotoxicity, most hits filed as inhibitors; 6.6% of 94,000 active; also: nearly all actives have a fitted effect of over 60% in size
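HEK 293 cells seeded at 250 cells/well were exposed to compound for 48 or 72 hr at 37 degree Celsius. Viability taken as ATP content by CellTiter-Glo luminescence.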
FLuc inh: Firefly luciferase inhibition profiling of diverse chemical library using quantitative high-throughput screening; purified P. pyralis luciferase, luminescence, biochemical; 2.5% of 76,000 active; Potency, µM (titrated, usually from 115 µM), most hits filed as inhibitors; Luciferin 4-monooxygenase (Photinus pyralis), P08659; AID 1347043, 2019; also: nearly all actives have a fitted effect of over 65% in size
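Cell-free enzyme assay, 10nM P. pyralis luciferase, luciferin and ATP each at 10uM. Inhibition profiled over a 6-point titration, read as luminescence.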
Starred values were filed as active, the others as inactive; i = inactive; ? = inconclusive; nt = not tested or not shown; [ ] = remark or other dose. Hits are enriched below; roughly 11% of the tested compounds scored in any of these assays. Unless noted, calls follow the shape of the dose curve; as a rule, active = well fitted curve in the direction sought with a large enough effect; inconclusive = small, poorly fitted or top-dose-only effect, or another doubt; inactive = no such curve, though single readings can be large; an effect the other way counts as inactive or inconclusive. % is scaled to controls: 0 for no effect and ±100 for the full control effect; potency is read from the fitted curve at half-maximal effect.

SMILES	3T3 cytotox	NPR1 antag	HEK cytotox	FLuc inh
Cc1cccc2c(C3CCN(S(=O)(=O)c4c(Cl)cccc4Cl)CC3)c[nH]c12	?	-1%	?	i
Cc1noc2c(-c3cccnc3NC3CCN(C)CC3)cc(-c3ccc(Cl)cc3)nc12	22µM*	-2%[70.6 µM]	89µM*	i
COc1cccc(CNC(=O)c2ccc3c(c2)N(C(=O)c2ccc(F)cc2)CC3)c1	?	-11%	?	i
CCc1ccc(CNC(=O)c2nnn3cc(C)[nH]c(=O)c23)cc1	35µM*	-30%	-29%	i
Cc1cccc(-c2cccc(CN3CCC(N[S+](=O)([O-])c4ccccc4)CC3)c2)c1	25µM*	nt	28µM*	nt
CC1(C)[C@H](Cc2cc(COc3ccccc3)on2)C[C@@H]1NC(=O)NCc1ccccc1	?	?	63µM*	i
C#CCNC(=O)c1nc(-c2ccc(Cl)cc2)c2ccccn12	?	-1%[70.6 µM]	?	45µM*
COc1ccc(-c2cc(N3CCCN(C(=O)c4ccc(C)c(F)c4)CC3)n[nH]2)cc1	-24%	-14%	?	i
COCC(=O)NC1CCC12CCN(Cc1cccnc1)CC2 (configuration not stated)	i	nt	i	nt
CCNC(=O)c1ccc(CC2CCN(C(C)=O)CC2)cc1	-12%	0%	-6%	i
COc1ccc(C)cc1NC(=O)c1ccc2c(c1)C(O)CCCCCN2C (configuration not stated)	?	-17%	?	i
CC(C)C(=O)N1CCC2(CC1)OC(=O)N(Cc1ncccn1)C2(C)c1ccccc1 (configuration not stated)	89µM*	0%[70.6 µM]	0%[172 µM]	i
C[C@H](C(=O)NCCN1CCOCC1)C1CC[C@@]2(C)Cc3sc(CS(=O)(=O)C(C)(C)C)nc3[C@@H](C)[C@@H]2[C@H]1O (some centres not stated)	-6%	-1%	-8%	i
CC(C)n1c(C2CCN(C(=O)c3ccoc3)CC2)nn(C)c1=O	0%	nt	i	nt
O=C(Nc1cccc(C(F)(F)F)c1)c1cc(-c2ccc[nH]2)n[nH]1	-3%	-24%	-5%	?
O=C(NCCc1ccccc1F)c1nc2sccn2c1-c1ccc(C(F)(F)F)cc1	28µM*	nt	25µM*	nt
O=C(c1ccccc1)N1CCC(C(=O)N2CCC(c3nc4ncccc4[nH]3)CC2)CC1	i	nt	i	nt
O=C(Nc1cccc2ccccc12)O[C@@H]1CO[C@H]2[C@@H]1OC[C@@H]2NC(=O)C1CCC1	-6%[174 µM]	-2%[70.6 µM]	-8%[172 µM]	i
Cc1cccc(OCC(=O)c2ccc3c(c2)N(C(C)C(=O)N2CCCC2)C(=O)CO3)c1C (configuration not stated)	-30%	0%	45µM*	?
CC(C)(C)C(=O)N1CCC2(CC1)CCN(Cc1cccs1)c1ccccc1O2	?	-27%	35µM*	i
CCOC(=O)C1CCCN(C(=O)C2CC(c3ccc(CC)cc3)CN(C(=O)c3ccoc3)C2)C1 (configuration not stated)	?	0%	45µM*	i
O=C(NCc1ccccn1)c1ccc2nnc(-c3cc(C(F)(F)F)cc(C(F)(F)F)c3)n2c1	-23%	nt	?	nt
COc1ccc(C(=O)N2CCC(Oc3nccnc3N(C)C)C2)c(OC)c1 (configuration not stated)	i	0%	?	20µM*
Cc1ccccc1CNC[C@H]1Cn2c(-c3ccccc3)cnc2CO1	?	-5%[70.6 µM]	112µM*	i
CN1CCN(C(=O)c2ccc3nnc(-c4cccnc4)n3c2)CC1	-15%[138 µM]	nt	-10%[172 µM]	nt
O=C(NCc1ccccc1)C1CCN(C(=O)c2ncn3c2COC(c2ccc(F)cc2)C3)CC1 (configuration not stated)	i	5%	7%	?
Clc1ccc(-c2noc([C@@H]3Cc4nc[nH]c4CN3CC3CCCCC3)n2)cc1	28µM*	-15%[70.6 µM]	50µM*	i
CC(C)n1cc(CN2CCC(Oc3ccc(C(=O)NC4CCCC4)cc3Cl)CC2)cn1	40µM*	3%	?	i
Fc1ccc(CNc2cc3c(cn2)NCCN(Cc2ccccc2)C3)cc1	?	-10%[70.6 µM]	?	i
CC1=C[C@@H](CO)[C@H](C(C)C)C[C@H]1Cc1nnc(-c2ccncc2)o1	-25%[174 µM]	-15%[70.6 µM]	100µM*	i
